Results as given in PubChem BioAssay (NCATS).
Several values for one entry are separate records, joined by “and”; a condition that tells them apart may be missing. Identical values can stand only once. Results filed as inconclusive are left out. Activity calls are given as the source filed them. Unless noted, calls come from the whole dose curve; as a rule, active = well fitted curve in the direction sought with a large enough effect; inconclusive = small, poorly fitted or top-dose-only effect, or another doubt; inactive = no such curve, though single readings can be large; an effect the other way counts as inactive or inconclusive.

Tests used:
[1] = qHTS for small molecule inhibitors of Yes1 kinase: Counter Assay (AID 686950);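 note: no kinase present so only ADP-Glo detection of a fixed ADP amount is tested; luminescence from ADP-Glo reporting ADP in a fixed ATP and ADP mixture; series mostly up to about 77 µM; 0% = DMSO wells with ATP plus ADP and -100% = ATP-only wells without ADP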
Summary of the method: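 Enzyme-free detection counter-screen: compounds preincubated 20 min in buffer, then 0.08 mM ATP plus 0.02 mM ADP added for 60 min at room temperature; ADP-Glo luminescence. Buffer 50 mM Tris pH 7.5, 10 mM MgCl2, 150 mM NaCl; normalized to ATP+ADP and ATP-only controls.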

[2] = qHTS for compounds that reverse cellular toxicity of Amyloid beta (A-beta) peptide in yeast: LOPAC Validation Assay (AID 720559);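 note: plate controls were DMSO for no effect and equimolar ferric chloride plus clioquinol rescue for full effect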
Summary of the method: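 Here, A-beta-toxic yeast grow with test compounds at 30 C for 48 hr before optical density at 600 nm is recorded; data are normalized against DMSO and the FeCl3-clioquinol control.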

[3] = qHTS for Activators of Parkin Expression: LOPAC Validation Assay (NLuc Reporter) (AID 720572;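 note: 0% = DMSO and 100% = positive control compound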)
Summary of the method: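 Neuronal cells with a Parkin promoter-driven FLuc/NLuc coincidence reporter were treated 24 h at 37 C in 7-point dose response (LOPAC). NLuc luminescence read after FLuc; signals normalized to DMSO and positive control (100%).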

[4] = qHTS for Activators of Parkin Expression: LOPAC Validation Assay (FLuc Reporter) (AID 720573;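 note: 0% = DMSO and 100% = positive control compounds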)
Summary of the method: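 Readout is FLuc luminescence from neuronal reporter cells (Parkin promoter, FLuc plus NLuc) after 24 h compound exposure in dose response. Values normalized to neutral DMSO and positive-control compounds.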

[5] = qHTS assay for small molecule agonists of the antioxidant response element (ARE) signaling pathway measured by Nrf2-dependant transcriptional activity (AID 720636; active = well fitted curve in the direction sought with a large enough effect in the repeat runs; an effect the other way counts as inactive or inconclusive;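 note: HepG2 cells with an ARE-driven luciferase reporter; % of control where 0% means no effect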)
Summary of the method: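 In HepG2 cells engineered with an Nrf2-responsive luciferase gene, ARE induction was quantified as luminescence after 16 hr compound treatment at 37 C.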

[6] = qHTS assay for small molecule antagonists of the retinoid-related orphan receptor gamma (ROR-gamma) signaling pathway - cell viability counter screen (AID 720652; active = well fitted curve in the direction sought with a large enough effect in the repeat runs; an effect the other way counts as inactive or inconclusive;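 note: CHO reporter cells with doxycycline-induced ROR-gamma expression; series mostly up to about 92 µM; compound exposure lasted 16 hr before ATP read; % is set by controls: 0 for no effect and ±100 for the full control effect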)
Summary of the method: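 CHO cells carrying TET-inducible ROR and RORE-luciferase reporter, plated 5 hr, then dosed with compound plus doxycycline. After 16 hr at 37 C, viability read as intracellular ATP by CellTiter-Glo luminescence.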

[7] = qHTS assay for small molecule agonists of the antioxidant response element (ARE) signaling pathway measured by Nrf2-dependant transcriptional activity - cell viability counter screen (AID 720653; active = well fitted curve in the direction sought with a large enough effect in the repeat runs; an effect the other way counts as inactive or inconclusive; note: % is set by controls: 0 for no effect and ±100 for the full control effect); settings: ARE-bla HepG2 viability, CellTiter-Glo ATP luminescence, 16 h; stronger effect = lower value
Summary of the method: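 ARE-bla HepG2 cells treated with compounds for 16 h at 37C; this counter screen measures viability as intracellular ATP by CellTiter-Glo luminescence after 30 min at room temperature.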

[8] = target: T1, Hexokinase-4 (Homo sapiens) + Glucokinase regulatory protein (Homo sapiens) (UniProt P35557+Q14397); experiment: qHTS assay for inhibitors of recombinant human GCK-GKRP interaction: Diaphorase-coupled assay (AID 743205)
T1 sequence (P35557 whole entry, looked up): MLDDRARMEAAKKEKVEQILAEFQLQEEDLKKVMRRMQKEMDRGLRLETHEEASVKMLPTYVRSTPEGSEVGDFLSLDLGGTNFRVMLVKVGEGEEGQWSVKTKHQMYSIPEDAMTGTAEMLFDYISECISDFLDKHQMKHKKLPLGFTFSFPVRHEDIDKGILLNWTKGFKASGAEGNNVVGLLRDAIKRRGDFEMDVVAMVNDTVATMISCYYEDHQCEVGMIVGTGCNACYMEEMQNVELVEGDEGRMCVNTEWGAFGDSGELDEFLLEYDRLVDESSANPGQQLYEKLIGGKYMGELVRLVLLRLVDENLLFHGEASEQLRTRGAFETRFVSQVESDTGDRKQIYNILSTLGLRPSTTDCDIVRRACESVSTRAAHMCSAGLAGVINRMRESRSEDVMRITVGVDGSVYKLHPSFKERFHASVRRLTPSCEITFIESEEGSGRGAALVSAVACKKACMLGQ
T1 sequence (Q14397 whole entry, looked up): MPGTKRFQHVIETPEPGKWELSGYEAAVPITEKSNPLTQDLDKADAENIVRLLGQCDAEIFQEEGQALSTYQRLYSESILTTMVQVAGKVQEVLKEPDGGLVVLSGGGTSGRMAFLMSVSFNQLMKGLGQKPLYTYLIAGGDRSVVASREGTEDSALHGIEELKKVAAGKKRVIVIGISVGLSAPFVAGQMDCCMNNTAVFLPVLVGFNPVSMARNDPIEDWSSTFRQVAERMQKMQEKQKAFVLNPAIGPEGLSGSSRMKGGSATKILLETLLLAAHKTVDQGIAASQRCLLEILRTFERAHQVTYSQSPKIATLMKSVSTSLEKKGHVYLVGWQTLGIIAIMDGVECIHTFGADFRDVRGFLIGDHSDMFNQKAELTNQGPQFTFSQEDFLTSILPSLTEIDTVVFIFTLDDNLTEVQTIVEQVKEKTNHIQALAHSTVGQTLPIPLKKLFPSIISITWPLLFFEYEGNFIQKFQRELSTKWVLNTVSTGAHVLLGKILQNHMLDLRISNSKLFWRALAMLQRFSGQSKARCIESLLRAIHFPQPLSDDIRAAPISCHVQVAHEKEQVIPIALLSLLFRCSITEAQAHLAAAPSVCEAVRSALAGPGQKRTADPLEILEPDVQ
Summary of the method: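 Signal derives from resorufin generated by diaphorase, linked to GCK turnover of glucose (5 mM) and ATP (0.4 mM). Enzyme complex was added after a 20-minute compound preincubation and monitored for 30 minutes.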

[9] = target: Arylsulfatase A (Homo sapiens) (UniProt P15289); experiment: qHTS screen for enhancers of Arylsulfatase A (ASA1): LOPAC Validation Assay (AID 720538); settings: outcome: dose series up to 57.5 µM
Sequence of Arylsulfatase A (Homo sapiens) (P15289 whole entry, looked up): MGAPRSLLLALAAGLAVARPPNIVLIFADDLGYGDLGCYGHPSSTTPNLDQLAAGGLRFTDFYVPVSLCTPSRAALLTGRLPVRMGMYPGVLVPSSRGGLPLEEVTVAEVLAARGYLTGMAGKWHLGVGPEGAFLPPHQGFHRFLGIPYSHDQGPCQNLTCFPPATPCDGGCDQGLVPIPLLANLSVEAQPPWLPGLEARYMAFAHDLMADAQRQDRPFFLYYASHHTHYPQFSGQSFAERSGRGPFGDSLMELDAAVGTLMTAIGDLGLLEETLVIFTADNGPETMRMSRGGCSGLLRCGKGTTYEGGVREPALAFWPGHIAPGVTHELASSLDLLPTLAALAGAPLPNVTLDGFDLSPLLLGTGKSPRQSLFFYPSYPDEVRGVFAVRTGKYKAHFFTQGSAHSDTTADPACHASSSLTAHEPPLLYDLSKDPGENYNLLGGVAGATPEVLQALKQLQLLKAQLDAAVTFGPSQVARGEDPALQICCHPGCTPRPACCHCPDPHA
Summary of the method: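 Cell-based enhancement test: residual ASA activity in SV40-transformed I179S patient fibroblasts is measured by pNCS turnover (0.5mM final, 14h, room temperature) following 48h compound incubation; higher fluorescence indicates activation.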

[10] = target: T1, Hexokinase-4 (Homo sapiens) + Glucokinase regulatory protein (Homo sapiens); experiment: qHTS assay for inhibitors of recombinant human GCK-GKRP interaction: ADP-Glo assay (AID 743206);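 note: plate controls were DMSO plus enzyme for no effect and no enzyme for full effect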
Summary of the method: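 GST-GCK and FLAG-GKRP (15 nM each in the dispensed mix, with 2 uM S6P) react with 0.4 mM ATP and 5 mM glucose (final) in Hepes pH 7.6 for 60 min at room temperature. ADP is measured by ADP-Glo luminescence.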

NC(N)=NC(=O)c1nc(Cl)c(N)nc1N
inactive: outcome [1] | outcome [2] | Potency [3] | outcome [4] | outcome [5] | outcome [6] | max response [7] -15% | outcome [8]

Cn1cc(-c2ccc3nnc(C(F)(F)c4ccc5ncccc5c4)n3n2)cn1
inactive: outcome [1]

OC(CN1CCC(Cc2ccc(F)cc2)CC1)c1ccc(Cl)cc1 (configuration not stated)
inactive: outcome [1] | outcome [9] | outcome [2] | Potency [3] | outcome [4] | outcome [8] | outcome [10]

CCOc1cc(C(=O)Nc2ccc(Cl)c(-c3nc4ccccc4[nH]3)c2)cc(OCC)c1OCC
inactive: outcome [1]

Cc1cc2c(C(C)C)c(O)c(O)c(C=O)c2c(O)c1-c1c(C)cc2c(C(C)C)c(O)c(O)c(C=O)c2c1O
inactive: outcome [1] | outcome [2] | Potency [3] | outcome [8]

Cc1cc(-c2ccc(CC(=O)Nc3ccc(-c4cccnc4)cc3)cc2)ccn1
inactive: outcome [1]

CNC(=O)c1ccc(N2C(=S)N(c3ccc(C#N)c(C(F)(F)F)c3)C(=O)C2(C)C)cc1F
inactive: outcome [1]

Oc1cccc(-c2nc(N3CCOCC3)c3oc4ncccc4c3n2)c1
inactive: outcome [1]

Cc1cc(SCc2sc(-c3ccc(C(F)(F)F)cc3)nc2C)ccc1OCC(=O)O
inactive: outcome [1]

CC(C)(C)NCC(O)c1ccc(O)c(CO)c1 (configuration not stated)
inactive: outcome [9] inactive; inhibitor; fitted 8.4921 uM | outcome [2] | Potency [3] | outcome [4]

Cc1[nH]c(=O)c(C#N)cc1-c1ccc2nccn2c1
inactive: outcome [1] | outcome [9] | outcome [2] | Potency [3] | outcome [4] | outcome [8]

CC(C)C[C@H](NC(=O)[C@@H](O)[C@H](N)Cc1ccccc1)C(=O)O
inactive: outcome [1] | outcome [9] | outcome [2] | Potency [3] | outcome [4] | outcome [8]

Nc1nccc(-c2ccc3noc(-c4ccc(Cl)cc4)c3c2)n1
inactive: outcome [1]

Nc1ncnc2nc(-c3ccc(N4CCOCC4)nc3)cc(-c3cccc(Br)c3)c12
inactive: outcome [1] | outcome [9] | outcome [2]

C[C@]12CCC(=O)C=C1CC[C@@H]1[C@@H]2[C@@H](O)C[C@@]2(C)[C@H]1CC[C@]2(O)C(=O)CO
inactive: outcome [1] | outcome [9] | outcome [2] | Potency [3] | outcome [4] | outcome [5] | max response [7] -2.33% | outcome [8]

COc1cc(Oc2ccnc3cc(OC)c(OC)cc23)ccc1NC(=O)NC(C)c1nccs1 (configuration not stated)
inactive: outcome [1]

Cc1c(C)c2c(c(C)c1O)CCC(C)(COc1ccc(CC3SC(=O)NC3=O)cc1)O2 (configuration not stated)
inactive: outcome [1] | outcome [5] | max response [7] 5.17%

CCc1ccc(CCOc2ccc(CC3SC(=O)NC3=O)cc2)nc1 (configuration not stated)
inactive: outcome [1]

COc1ccc2nc(S(=O)Cc3ncc(C)c(OC)c3C)[nH]c2c1 (configuration not stated)
inactive: outcome [1] | max response [7] 1.66%

C#Cc1cccc(Nc2ncnc3cc(OCCOC)c(OCCOC)cc23)c1
inactive: outcome [1]

Cc1ccc(-n2nc(C(C)(C)C)cc2NC(=O)Nc2ccc(OCCN3CCOCC3)c3ccccc23)cc1
inactive: outcome [1]

O=C(Nc1nc2ccccc2n1CCN1CCOCC1)c1cccc([N+](=O)[O-])c1
inactive: outcome [1] | outcome [9] | outcome [2] | Potency [3] | outcome [8]

Cc1cccc(-c2[nH]c(C(C)(C)C)nc2-c2ccc3nccnc3c2)n1
inactive: outcome [1] | outcome [9] | outcome [2] | Potency [3] | outcome [4] | outcome [8]

CCOC(=O)N[C@@H]1CC[C@@H]2[C@@H](C1)C[C@H]1C(=O)O[C@H](C)[C@H]1[C@@H]2C=Cc1ccc(-c2cccc(F)c2)cn1
inactive: outcome [1]

C/C(=C\C(=O)Nc1ccccc1C(=O)O)c1ccc2ccccc2c1
inactive: outcome [1]

CN(C(=O)c1ccc(F)cc1C(F)(F)F)C1CCN(c2nnc(-c3ccnn3C)c3ccccc23)CC1
inactive: outcome [1]

CCCS(=O)(=O)Nc1ccc(F)c(C(=O)c2c[nH]c3ncc(Cl)cc23)c1F
inactive: outcome [1]

CC(C)(Sc1ccc(CCN(CCCCC2CCCCC2)C(=O)NC2CCCCC2)cc1)C(=O)O
inactive: outcome [1] | outcome [9] | outcome [2] | Potency [3] | outcome [4] | outcome [5] | max response [7] 1.89% | outcome [8] | outcome [10]

O=C1CCCC2=C1C(c1[nH]ncc1Cl)N=C(Nc1nc3ccccc3o1)N2 (configuration not stated)
inactive: outcome [1]

CC(=O)Oc1ccccc1C(=O)O
inactive: outcome [9] | outcome [2] | Potency [3] | outcome [4] | outcome [5] | outcome [6] | max response [7] -2.6% and -0.828% and 18.8% | outcome [8]

Cc1oncc1C(=O)Nc1ccc(C(F)(F)F)cc1
inactive: outcome [1] | outcome [8]

S=C(NCc1ccc2c(c1)OCO2)N1CCN(c2ncnc3c2oc2ccccc23)CC1
inactive: outcome [1]

Nc1nc2ccc(OC(F)(F)F)cc2s1
inactive: outcome [1] | outcome [2] | Potency [3] | outcome [8]
